The campaign covered roughly 340,000 compounds. About 3,300 (0.97%) were called active.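 How the source made its calls: active means mean activation above about 17%, with every replicate also reaching it (limit read from the data, passing the limit was not always enough); inconclusive means only one of the two conditions met; inactive means the rest.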 Many of the other results were omitted from the sample, so actives are more common in it than they were.

Chain of Protein FosB (Mus musculus) (P13346 whole entry, looked up): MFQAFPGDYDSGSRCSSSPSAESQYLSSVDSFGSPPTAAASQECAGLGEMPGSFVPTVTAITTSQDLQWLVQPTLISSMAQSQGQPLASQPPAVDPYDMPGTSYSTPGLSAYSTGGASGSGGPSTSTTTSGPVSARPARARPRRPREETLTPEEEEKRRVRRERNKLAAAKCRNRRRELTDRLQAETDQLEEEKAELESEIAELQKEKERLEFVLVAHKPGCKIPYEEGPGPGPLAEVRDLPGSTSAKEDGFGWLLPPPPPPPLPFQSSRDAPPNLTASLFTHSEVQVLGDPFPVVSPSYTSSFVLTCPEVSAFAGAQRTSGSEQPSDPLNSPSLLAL

This assay addresses Protein FosB (Mus musculus) (UniProt P13346). Kind of assay: enhancers of mouse delta FosB DNA binding – biochemical, fluorescence polarization, TAMRA-CDK5 oligo, single point, primary screen (AID 493131).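 Further: fluorescence polarization rise as delta FosB binds a TAMRA Cdk5 AP-1 oligo.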 The settings on record: purified delta FosB, at 25 µM, hits give high values, percent of positive-control signal above neutral wells.
Take `COc1ccc(N2CCN(C(=O)[C@@H](NC(=O)c3cc(OC)cc(OC)c3)C(C)C)CC2)cc1`: the activation is -9.58% (inactive).

As for `CCCOCC(O)CC(CC)C(=O)NNC(=S)Nc1ccccc1` (stereo not given), the activation is -0.789% (inactive).

Regarding `Cc1ccc(OCC(=O)Nc2ccccc2C(=O)NC2CC2)cc1`, the activation is -7.85% (inactive).

Regarding `CCOc1ccccc1NC(=O)Cn1ncc2ccc([N+](=O)[O-])cc21`, the activation was -5.27% (inactive).

Regarding `COC(=O)c1ccc(C(=O)Nc2cc(Cl)ccc2Cl)cc1NC(=O)c1ccccc1C`, the activation was -4.76% (inactive).

In the case of `O=C(CS(=O)(=O)c1ccccc1)Nc1ccc(S(=O)(=O)Nc2ccccn2)cc1`, the activation is 1.81% (inactive).

In the case of `Cc1noc(C)c1NC(=O)Nc1cccc2c1O[C@H](CN(C)C(=O)Nc1ccccc1)[C@@H](C)CN([C@H](C)CO)C2=O`, the activation is 4.59% (inactive).

`C#CCOCCOCCOCCNc1nc(N2CCN(C(=O)[C@H](CCC(=O)O)n3cc(CN)nn3)CC2)nc(N2CCN(C(=O)[C@H](CCC(=O)O)n3cc(CN)nn3)CC2)n1`: the activation was -0.339% (inactive).

As to `COc1ccc(OC)c(S(=O)(=O)N(C)CC(=O)N2CCN(c3ccccc3)CC2)c1`, the activation was 3.45% (inactive).

On to `Cc1sc2nc(CSCC(=O)Nc3c(Cl)cccc3Cl)[nH]c(=O)c2c1C`, for which the activation is 32.5% (active).

As to `c1ccc(C[C@H]2CNCCN2CCC23CC4CC(CC(C4)C2)C3)cc1`, the activation is 20.1% (active).

As to `CC(OC(=O)c1cc2ccccc2o1)C(=O)Nc1ccc(N2CCOCC2)cc1` (stereo not given), the activation was -0.675% (inactive).

As for `CC(C)n1cnc2c(NCc3ccccc3)cc(OCC3CCN(C)CC3)cc21`, the activation is 91.8% (active).

Take `CCOc1ccc2[nH]c(C(=O)N/N=C/c3cccc(OC)c3OC)cc2c1`: the activation was -5.75% (inactive).

For the molecule `Cc1cc(C)n(CC(O)COc2ccc(C(C)(C)C)cc2)n1` (stereo not given), the activation is -7.22% (inactive).

For the molecule `COc1ccc(CC(=O)Nc2ccc(C(=O)NC(C)(C)C)cc2)cc1`, the activation was 35.1% (active).

With `O=C(Nc1ccc(S(=O)(=O)Nc2ccccn2)cc1)c1ccccc1`, the activation is -2.22% (inactive).

`Cc1nc(/N=C(\N)NC(=O)NC2CCCCC2)nc2ccccc12`: the activation was 3.68% (inactive).

For `Nc1ccc(C(=O)OCC(=O)NC2CCCc3ccccc32)cc1[N+](=O)[O-]` (stereo not given), the activation was 35.5% (active).

Consider `CS(=O)(=O)N1CCc2nc(-c3ccccc3)sc2C1`, for which the activation was -1.76% (inactive).

`O=C(COCc1cc(-c2ccc3c(c2)OCO3)on1)N1CCN(c2cccc(Cl)c2)CC1`: the activation is -10.2% (inactive).

On to `COc1ccc(S(=O)(=O)NCCOc2ccccc2)cc1F`, for which the activation was 7.41% (inactive).

With `O=C1CCNCCN1[C@H](CO)Cc1ccccc1`, the activation was -2.28% (inactive).

Turning to `CS(=O)(=O)c1ccc(-c2nnn(CC(=O)Nc3ccc4c(c3)OCCO4)n2)cc1`, the activation was 37.1% (active).

For the molecule `O=C(NCc1cccnc1)C(=O)Nc1nc(-c2ccccc2)cs1`, the activation is -5.18% (inactive).

Take `CCOc1cc(CO)ccc1OCC(=O)N1CCCCC1`: the activation was -0.227% (inactive).

In the case of `Cc1ccc2c(c1)C1CN(C)CCC1N2S(=O)(=O)c1ccc(Oc2ccc([N+](=O)[O-])cc2)cc1` (stereo not given), the activation was 60.9% (active).

On to `C[C@@H]1O[C@@H](OC[C@H]2O[C@@H](Oc3c(-c4ccc(O)cc4)oc4cc(O)cc(O)c4c3=O)[C@H](O)[C@@H](O)[C@@H]2O)[C@H](O)[C@H](O)[C@H]1O`, for which the activation was -1.58% (inactive).

Consider `COc1ccc2nc(C)cc(Nc3cccc(C(=O)O)c3)c2c1`, for which the activation is -0.297% (inactive).

As to `O=C(Nc1cc(-c2nc3ncccc3o2)ccc1Cl)c1ccco1`, the activation was -46.8% (inactive).

Regarding `O=C(COc1ccc(/C=N/NC(=O)c2ccc(O)cc2)cc1)Nc1ccc([N+](=O)[O-])cc1`, the activation is -4.3% (inactive).

Turning to `O=C(N/C(=C\c1ccc([N+](=O)[O-])cc1)C(=O)N1CCCCC1)c1ccco1`, the activation was -1.72% (inactive).

Regarding `CCOC(=O)N1CCC(NC(=O)C(C)n2c3ccccc3c3cnn(C)c(=O)c32)CC1` (stereo not given), the activation is -6.6% (inactive).

As for `COc1cccc(NC(=O)COC(=O)CCOc2ccccc2OC)c1`, the activation is 2.67% (inactive).

For the molecule `Cc1nn(CC(=O)N2CCCCC2)c(=O)c2nn(-c3ccccc3)c(C)c12`, the activation is -5.62% (inactive).

As to `COc1ccc(C(=O)Nc2cccc(S(C)(=O)=O)c2)cc1`, the activation is -0.053% (inactive).

`O=C1c2cccnc2C(Nc2ccc(S(=O)(=O)N3CCCCCC3)cc2)N1Cc1ccccc1` (stereo not given): the activation is -10.2% (inactive).

In the case of `CC(NC(=O)CCCC1CCCCC1)c1ccc(S(N)(=O)=O)cc1` (stereo not given), the activation was -18.3% (inactive).

Turning to `Cc1cc(C)c(C#N)c(SCC(=O)Nc2ccccc2)n1`, the activation is 3.54% (inactive).

With `COc1ccc(-c2cc(=O)c3c(O)cc(O[C@@H]4O[C@H](CO[C@@H]5O[C@@H](C)[C@H](O)[C@@H](O)[C@H]5O)[C@@H](O)[C@H](O)[C@H]4O)cc3o2)cc1O`, the activation was 74.8% (active).

For `CC(=O)Nc1ccc(S(=O)(=O)N2CCC(NC(=O)c3ccccc3)CC2)cc1`, the activation was 3.46% (inactive).

Turning to `CSc1ncccc1C(=O)Nc1ccc2c(c1)OCO2`, the activation was -5.35% (inactive).

Turning to `CCOc1ccc(-n2c(SCC(=O)Nc3ccc(OC)cc3)nc3sc4c(c3c2=O)CCN(C)C4)cc1`, the activation was 50.3% (active).

Turning to `CCn1ccnc1CNC(=O)CC1C(=O)NCCN1Cc1ccc(F)cc1Cl` (stereo not given), the activation was -11.3% (inactive).

Regarding `COc1ccc(C)cc1NC(=O)CSc1cccc[n+]1[O-]`, the activation is 6.31% (inactive).

With `O=C(NN=Cc1ccccc1O)NN=Cc1ccccc1O`, the activation was 8.66% (inactive).

As for `CCCC(=O)N(CCN1CCOCC1)c1nc2ccc(OCC)cc2s1`, the activation is 1.55% (inactive).

In the case of `Clc1ccc(C2[C@H]3CN(CC4CCCCC4)[C@H](c4ccccc4)C34CC2(c2cccnc2)C4)cn1` (stereo not given in full), the activation is 2.72% (inactive).

As to `CCCCC(NS(=O)(=O)c1ccc(C)cc1)C(=O)Oc1ccc2c3c(c(=O)oc2c1)CCC3` (stereo not given), the activation was -11.5% (inactive).

Consider `COc1cccc(-c2cc3nc4c(c(N5CCC6(CC5)OCCO6)n3n2)CCCC4)c1`, for which the activation is -1.84% (inactive).

For `O=C(Nc1nc(-c2ccc(-c3ccccc3)cc2)cs1)c1cnccn1`, the activation was 21.9% (active).

`O=C(COC(=O)c1ccc(S(=O)(=O)N2CCc3ccccc3C2)cc1)NC(=O)NCc1ccco1`: the activation was 61.2% (active).

As to `CCCCN(C(=O)c1ccc(OC(F)(F)F)cc1)c1c(N)n(CCC)c(=O)[nH]c1=O`, the activation is -2.28% (inactive).

Take `Cc1nnc(NC(=O)Nc2ccc(Cl)c(Cl)c2)s1`: the activation was 28.8% (active).

With `COc1ccc(C2C(C(=O)Nc3ccccc3OC)=C(C)Nc3nnnn32)c(OC)c1` (stereo not given), the activation is -2.93% (inactive).

On to `Cc1ccc(C)c(NC(=O)C(OC(=O)c2ccc(C)s2)c2ccccc2)c1` (stereo not given), for which the activation is 23.6% (active).

In the case of `N#Cc1c(N)nc2c3c(sc(=N)c2c1N)NC(=O)CC3c1ccccc1Cl` (stereo not given), the activation was 57.2% (active).

Take `Cc1ccccc1NC(=O)CCOc1ccccc1`: the activation was -7.98% (inactive).

For the molecule `COc1ccc(NC(=O)CSc2nc(N)c(-c3ccccc3)c(=O)[nH]2)cc1`, the activation is -6.21% (inactive).

Consider `O=C(Nc1nnc(Cc2ccccc2)s1)c1cnccn1`, for which the activation was -3.57% (inactive).

In the case of `Cc1ccc(C(=O)NC(C)c2ccccc2)cc1Br` (stereo not given), the activation was -1.72% (inactive).

Consider `N#CC(C#N)=CN=c1ccn(Cc2ccc(Cl)cc2Cl)cc1`, for which the activation was -0.0405% (inactive).

Take `O=C(N/N=C/c1ccco1)c1csc2c1CCCC2`: the activation is 2.38% (inactive).

With `CCOC(=O)CNC(=O)CSc1nnc(-c2cccc(OC)c2)n1CC`, the activation is -2.27% (inactive).

Regarding `CN(C)CC(O)COc1ccc(C(C)(C)c2ccc(OCC(O)CN(C)C)cc2)cc1` (stereo not given), the activation was 20% (active).

For the molecule `CCOc1cc2ccccc2cc1C(=O)Nc1ccccn1`, the activation was -0.935% (inactive).

For `CC(C)NS(=O)(=O)c1ccc(OCC(=O)Nc2ccc3c(c2)OCCO3)cc1`, the activation is -10.5% (inactive).

Regarding `O=C(CN1CCN(S(=O)(=O)c2ccc(Cl)s2)CC1)N1CCCCC1`, the activation was -6.89% (inactive).

As for `CCN(CC(=O)Nc1c(F)cccc1F)C(=O)Cc1cccs1`, the activation is 3.46% (inactive).

As for `CCCOc1ccc(Cn2c(O)cc(=O)[nH]c2=O)cc1`, the activation is 3.75% (inactive).

With `CCn1c(/C=C/Nc2ccccc2)[n+](CC)c2ccc(C(=O)OCC(F)(F)F)cc21`, the activation is -11.5% (inactive).

In the case of `Nc1nnc(SCC(=O)OCc2ccc(Cl)c(Cl)c2)s1`, the activation is -5.37% (inactive).

In the case of `COc1ccccc1CC(=O)Nc1ccc(S(=O)(=O)N2CCCC2)cc1`, the activation was -8.89% (inactive).

As to `O=C(NC(=S)Nc1ccc(NC(=O)c2cccs2)cc1)c1ccc([N+](=O)[O-])cc1`, the activation is -0.174% (inactive).

In the case of `CC(=O)N1CC(=O)N(CC(=O)Nc2ccc(Br)cc2)C1=S`, the activation was -0.232% (inactive).

Consider `O=C(c1ccc(NS(=O)(=O)c2ccc3[nH]c(=O)[nH]c3c2)cc1)N1CCCCC1`, for which the activation was -5.69% (inactive).

With `O=C(COc1coc(CN2CCN(c3ccccc3F)CC2)cc1=O)N1CCc2ccccc21`, the activation is 21.9% (active).

Turning to `CCN(CC(=O)NCc1cccs1)c1nnnn1-c1ccccc1`, the activation is 1.6% (inactive).

As for `O=C(/C=C/c1ccc(F)cc1)NCCNC(=O)/C=C/c1ccc(F)cc1`, the activation is 53.1% (active).

`O=C1/C(=C/c2coc3ccc(O)cc3c2=O)SC(=S)N1c1ccccc1`: the activation was 45.3% (active).

Turning to `CC(C)C(NC(=O)c1cccc(S(=O)(=O)N2CCOCC2)c1)C(=O)NCCc1ccccn1` (stereo not given), the activation is -1.29% (inactive).

Consider `COc1cc2ccccc2cc1C(=O)Nc1ccccc1C`, for which the activation was -12.4% (inactive).

As to `CC1C(=O)Nc2ccccc2N1C(=O)c1ccc(F)cc1F` (stereo not given), the activation is 1.98% (inactive).

On to `CC(=O)N1CCN(CC(c2ccccc2)c2ccccc2)CC1`, for which the activation was 1.45% (inactive).

With `COc1ccccc1C(=O)COC(=O)CNS(=O)(=O)c1ccc(NC(C)=O)cc1`, the activation is -5.62% (inactive).

Regarding `COC(=O)c1ccc(CNC(=O)c2ccc3oc(C(C)C)nc3c2)cc1`, the activation was -7.42% (inactive).

With `Cc1ccc(SCC(=O)Nc2ccc3c(c2)OCCO3)cc1`, the activation was -1.62% (inactive).

As for `CC(Sc1nncn1C)C(=O)Nc1ccccc1-c1ccccc1` (stereo not given), the activation was -4.45% (inactive).

As to `Cc1cc(C)cc(NC(=O)C(OC(=O)c2ccc(O)cc2)c2ccccc2)c1` (stereo not given), the activation was 6.84% (inactive).

Consider `O=C1c2ccccc2C(=O)N1CCCCCCN1C(=O)c2ccccc2C1=O`, for which the activation is -2.1% (inactive).

(Values after PubChem BioAssay AID493131 (Broad Institute, 2011).)
